The values below come from PubChem BioAssay.

Structures are written as SMILES.

The experiment in a line: small-molecule binders of probe aInhba, primary screen, biochemical, small-molecule microarray, 635/667 nm fluorescence (AID 1148).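 Also: score merges 667nm spot fluorescence with signal-to-noise for antibody binding to printed compounds.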 As to conditions: higher = more signal.
The compound `O=C1[C@H]2[C@H]3[C@H](O)[C@H](O)CC(=NOC[C@@H](O)COCc4ccco4)[C@@H]3CC[C@H]2C(=O)N1Cc1ccccc1` yielded a composite z-score of -0.186.
For `O=C1[C@H]2CCn3c(=O)n(-c4ccccc4)c(=O)n3[C@H]2[C@H](O)[C@@H]2O[C@H]12`, the composite z-score is -0.272.
As to `CON=C[C@@H](OC)[C@H](C)C=CCC(=O)OC`, the composite z-score is -0.0762.
The result for `CC(C)=CCCC(C)=CCON=C1C[C@@H](O)[C@@H](O)[C@@H]2[C@@H]3C(=O)N(Cc4ccc5c(c4)OCO5)C(=O)[C@@H]3CC[C@@H]12` reads -0.0791; that for `CC(=O)OC[C@H]1O[C@H](CC=NO[C@@H](C)c2cc(-c3c(C)cc(C)cc3C)no2)C=C[C@@H]1OC(C)=O`, -0.175.
On to `COc1ccc(-c2cnnc(CCCn3ccnc3-c3ccccc3)n2)cc1`, for which the composite z-score was -0.144.
Regarding `O=C1C2=CC[C@H]3C(=O)N(c4ccc(F)cc4F)C(=O)[C@H]3[C@H]2[C@H](O)[C@@H]2O[C@H]12`, the composite z-score was -0.0221.
Consider `COC(=O)CC=C[C@@H](C)[C@@H](C=NOC[C@@H](O)COCc1ccco1)OC`, for which the composite z-score was -0.214.
The result for `COC(=O)[C@H](C)NC(=O)CCC1CC(OC(=O)NCc2cccc3ccccc23)CC2(CCCC(COC(=O)NCCCN3CCCC3=O)O2)O1` (stereo partly drawn) reads -0.152.
With `CCOC(=O)[C@H](CC(C)C)NC(=O)CCC1CC(OC(=O)NCc2ccc3c(c2)OCO3)CC2(CCCC(COC(=O)NCCc3ccccc3OC)O2)O1` (stereo partly drawn) the figure was -0.128; with `CO[C@@H](C(C)C)[C@@H](C)C1OC(=O)CC1O` (stereo partly drawn), -0.158; with `Cc1ccc(C(C)C)n1C(=O)OC(C)(C)C`, -0.176.
Take `CCOC(=O)[C@H](Cc1ccccc1)NC(=O)CCC1CC(OC(=O)NCc2ccc3c(c2)OCO3)CC2(CCCC(COC(=O)NCCOc3ccccc3)O2)O1` (stereo partly drawn): the composite z-score was -0.177.
